A selection: hits, their analogues and other compounds. The true share with any hit is near 2.2%.
aSyn 5UTR inh: MLPCN primary screen, SNCA 5' untranslated region | alpha-synuclein 5'UTR reporter, inhibitor activity | inhibition, % (tested at 7.5 µM) | 0.82% of 300,000 active | AID 1813; in the data active = inhibition above about 60%;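 also: H4 neuroglioblastoma cells stably carrying SNCA 5'UTR luciferase fusion; 0% = DMSO wells and 100% = positive control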
IEC-6 tox: kills IEC-6 intestinal cells in KLF5 counter-screen | 0.78% of 290,000 active | AID 1825 | IEC-6 cytotoxicity, luminescence viability | inhibition, % at 5 µM; in the data active = inhibition above about 22%;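 also: 0% = plate median of test compound wells and 100% = cytotoxic reference compound wells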
Ba/F3 V617F tox: reduce viability of Ba/F3 cells dependent on JAK2V617F; Ba/F3 EpoR-JAK2V617F viability, ATP luminescence; inhibition, % at 5.6 µM; 1.1% of 220,000 active; AID 1446;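 active = inhibition above the campaign mean plus 3 SD over all tested compounds, cut at about 24% in these data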;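 also: cytokine-independent growth of Ba/F3 cells driven by EpoR plus mutant JAK2; 0% = DMSO-treated cells and 100% = JAK inhibitor I control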
BaF3 tox: reduces parental Ba/F3 cell viability, JAK2V617F counter-screen; CellTiter-Glo ATP luminescence; inhibition, % at 5.6 µM; 1.1% of 220,000 active; AID 1486;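 active = inhibition above a per-campaign cutoff, the mean inhibition of all tested compounds plus 3 SD, cut at about 27% in these data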;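 also: 0% = DMSO wells and 100% = JAK Inhibitor I control wells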
KLF5 inh: kruppel-like factor 5 inhibition. inhibition, % at 5 µM. 0.23% of 290,000 active. DLD-1 KLF5 promoter-luciferase reporter, luminescence;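 active = inhibition above a per-plate limit of that plate's mean compound inhibition plus 3 SD, cut at about 60% in these data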;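 also: 0% = DMSO wells and 100% = LY294002 at 200 µM; higher means less KLF5 promoter-driven luciferase light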
APP 5UTR inh: APP translation inhibition. SH-SY5Y APP 5'UTR-luciferase reporter, luminescence. inhibition, % at 2 µM. 0.82% of 190,000 active;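 active = inhibition above a set limit, derived from the sample mean plus 3 SD, cut at about 45% in these data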
Numbers without * were called inactive; x = no result shown.

SMILES	aSyn 5UTR inh	IEC-6 tox	Ba/F3 V617F tox	BaF3 tox	KLF5 inh	APP 5UTR inh
CC(C)Cn1c(C(C)C)nc([N+](=O)[O-])c1S(=O)(=O)c1ccc(F)cc1	-36	0	13	6	-12	-15
CC(=O)Oc1ccc(C(=O)O)cc1OC(C)=O	18	-5	-3	-2	5	4
CCc1ccc(/C=C2\SC(=S)N(CCC(=O)NC3=NCCS3)C2=O)cc1	89*	0	-2	-2	25	53*
COc1ccc(NS(=O)(=O)c2ccc(N3CCOCC3)c(NC(=O)c3ccccc3Cl)c2)cc1	15	2	43*	42*	6	-2
Cc1c(C(=O)NNC(=S)Nc2ccc(S(N)(=O)=O)cc2)oc2ccccc12	13	0	x	x	-11	x
O=c1[nH][nH]cc1C=Nc1cc(Cl)ccc1O	-49	3	5	3	-14	21
C/C(=N/NC(=O)c1cccs1)c1c(C)[nH]n(-c2nc3ccccc3s2)c1=O	-10	42*	48*	49*	-80	-87
COc1ccc(CCNC(=O)CC2SC(N)=NC2=O)cc1OC (stereo unspecified)	-5	-3	2	7	-16	8
CN1/C(=C\C(=O)C[n+]2cccc(Br)c2)C(C)(C)c2ccccc21	-9	0	66*	67*	-11	0
O=c1cc(Nc2ccc3c(c2)OCCO3)[nH]c(=O)n1C1CCCCC1	1	2	12	3	-12	83*
COc1ccc(-n2c(-c3ccc(Br)cc3)c[n+]3c2CCC3)cc1	-2	-1	81*	66*	-1	7
O=S1(=O)N=C(N2CCN(Cc3ccccc3)CC2)c2ccccc21	-6	9	-4	60*	-5	2
C=CCNC(=S)/N=c1/ccccn1CCC	12	0	51*	56*	-35	x
CC(=O)Nc1cccc(Oc2ncnc3scc(-c4ccc(C(C)C)cc4)c23)c1	48	26*	1	5	-49	2
Cc1ccc2nc(N=C(N)N)nc(C)c2c1	14	4	50*	42*	-19	-14
N#CC1=C(N)OC2=C(CCc3ccccc32)C1c1ccccc1Cl (stereo unspecified)	-14	-1	5	9	13	94*
O=C(c1ccc(Br)s1)N1CCN(c2ccccn2)CC1	-17	-7	x	x	-25	x
Cc1cc(/C=C2\SC(=Nc3ccccc3)NC2=O)c(C)n1-c1ccc(S(N)(=O)=O)cc1	39	-4	28*	63*	-2	53*
Cc1nnc(NC(=O)Cn2nc(C)c3ccccc3c2=O)s1	-9	0	-4	8	-11	-28
Cc1ccccc1Nc1ncnc(N)n1	-25	-14	-1	8	-37	4
Cc1cc(NC(=O)NN2CCOCC2)nn1-c1c(Cl)cccc1Cl	17	1	2	-4	-38	x
COc1ccc(Cl)cc1NC(=O)CN1CCN(Cc2ccccc2)CC1	15	-1	x	x	-35	x
CCOc1cc(/C=C(/C#N)C(=O)Nc2ccc(O)cc2)cc(Br)c1O	84*	2	3	0	-10	-4
C=CCn1c(SCC(=O)c2[nH]c(C)c(C(=O)OCC)c2C)nc2scc(-c3ccc(OC)cc3)c2c1=O	46	-5	-4	3	-15	60*
O=C(O)c1cccc(-c2ccc(/C=N/NC(=O)c3cccnc3)o2)c1	-27	-7	0	28*	-47	-5
SMILES	aSyn 5UTR inh	IEC-6 tox	Ba/F3 V617F tox	BaF3 tox	KLF5 inh	APP 5UTR inh
COc1cc(C2Oc3ccccc3C=C2[N+](=O)[O-])cc(OC)c1OC (stereo unspecified)	x	6	-5	0	-12	x
Clc1cccc(Nc2ncnc3ccc(Br)cc23)c1	-51	30*	4	6	2	-8
CCc1nc2sc3c(c2c(=O)o1)CCCC3	-10	0	8	9	11	-6
CCOC(=O)c1sc(N)c(C(=O)OC)c1C	-59	11	5	90*	-57	-24
CCOC(=O)C1(CCCc2ccccc2)CCN(C(=O)Cn2nc(C)nc2C)CC1	1	-7	-2	-3	-22	x
CCc1ccc(NC(=O)CCNS(=O)(=O)c2cccc3nsnc23)cc1	-12	2	5	61*	-14	-5
COc1cc(OC)c2cc(C(=O)N/N=C/c3cccc(OC)c3O)[nH]c2c1	47	3	0	-3	39	x
O=C(Nc1ccc(Oc2c(F)c(F)c(F)c(F)c2F)cc1)OC1CCN2Cc3ccccc3N=C12 (stereo unspecified)	104*	0	-2	-6	-11	x
Cc1ccc(C(=O)Nc2ccc(Cl)cn2)cc1	-41	1	7	7	-133	-172
O=C1CSC(c2ccc(Cl)cc2)N1C1CCCCC1 (stereo unspecified)	21	3	2	40*	-9	-6
Cc1ccc(C(=O)N2CCOCC2)c(F)c1F	17	-1	3	90*	-16	28
Cc1cc(=O)[nH]c(SCC(=O)Nc2ccccc2C)n1	-23	-6	0	5	-2	-9
CCOC(=O)C1(CCc2ccccc2)CCN(C(=O)c2ccoc2)CC1	-25	-2	6	3	-12	-1
CCCNc1c(NS(=O)(=O)c2cccs2)c(=O)oc2ccccc12	19	-1	x	x	2	x
Cc1cccc2cc(/C=N/NC(=O)c3ccncc3)c(Cl)nc12	4	8	-2	-4	-7	x
COc1ccc(-c2nnc(SCc3nc4ccccc4c(=O)[nH]3)o2)cc1	-70	2	0	53*	-11	x
COc1nc(N=C(N)N)nc2ccc(C)cc12	13	-2	55*	56*	-4	-8
CCOC(=O)c1cccc(NC(=O)CSc2nnc(C)n2CC2CCCO2)c1 (stereo unspecified)	13	-1	x	x	-20	x
Cc1cc(N/N=C/c2ccc(O)c(C)c2O)nc(-c2ccccc2O)n1	87*	10	1	7	-30	43
CCN(C(=O)c1cccs1)C1CCS(=O)(=O)C1 (stereo unspecified)	-8	x	x	x	x	x
O=C1NC(=Nc2ccccc2)SC1Cc1cccc(Cl)c1Cl (stereo unspecified)	5	0	0	6	-21	6
CCOC(=O)C1=C(C)N(c2ccc(C)cc2)C(=O)/C1=C\c1ccc(O)c(OC)c1	-8	1	-5	29*	-2	x
Nc1[nH]n(-c2ccccc2)c(=O)c1N=Nc1ccc2c(c1)OCCO2	-25	5	-1	2	-125	-167
CCCN(CCC)S(=O)(=O)c1ccc(C(=O)Nc2nnc(-c3cccc(OC)c3)o2)cc1	70*	-1	-3	4	-23	21
CCc1cccc(C)c1N1C(=O)CC(C)(C)CC1=O	7	1	-5	1	14	x

Bioassay records from PubChem.
